From the supplement of paper PMC10849652
The full data set covers some 7,900 targets. This sample favours those with a hit. About 0.6% of all pairs of compound and target were hits.

Tests used:
Assay in all cases: log2 fold change, soluble protein after heating vs DMSO (PISA); higher = thermal stabilisation; K562 cells, 10 uM, 30 min; active = over 0.2 and 3.5 SD of the protein, either way, in both replicates (recomputed)
[1] = compound: C1=CC=C(C=C1)[C@H](COC2=CC3=C(C=C2)NC(=O)N3)NC(=O)C4=CC=CN(C4=O)CC5=CC(=C(C=C5)F)F
Outline: (§1)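 Aliquots of K562 cells (2×10^6 cells/mL) treated with 10 μM compound for 30 min were heated for 3 min over 48°C-58°C. After pooling and extraction in PBS with 0.5% NP-40 at 4°C, soluble protein from a 21,000xg, 90 min spin was quantified by TMTpro 16plex LC-MS/MS with channel sums equalised. Thermal stability is expressed against control samples, from duplicates, as a log2 fold change.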

[2] = compound: CC1=C(SC2=C1C(=N[C@H](C3=NN=C(N32)C)CC(=O)N)C4=CC=C(C=C4)Cl)C
Outline: as §1

[3] = compound: CC1=C2C(=CC=C1)N=C(N(C2=O)C3=CC=CC=C3C)CN4C=NC5=C(N=CN=C54)N
Outline: as §1

[4] = compound: Cc1sc2c(c1C)C(c1ccc(Cl)cc1)=N[C@@H](CC(=O)OC(C)(C)C)c1nnc(C)n1-2
Outline: as §1

[5] = compound: c1ccc([C@@H]2C[C@H]2NC2CCNCC2)cc1
Outline: as §1

Measured: log2 fold change

RELA (UniProt Q04206)
inactive: [1] -0.013 | [2] 0.056 | [3] 0.03 | [4] 0.031 | [5] 0.008

SIDT2 isoform 2 (UniProt Q8NBJ9)
inactive: [1] -0.005 | [2] -0.005 | [3] 0.018 | [4] -0.115 | [5] 0.088

RDH10 (UniProt Q8IZV5)
inactive: [1] 0.113 | [2] 0.08 | [3] 0.098 | [4] -0.058 | [5] -0.031

RRS1 (UniProt Q15050)
Sequence of UniProt Q15050 (Q15050 whole entry, looked up): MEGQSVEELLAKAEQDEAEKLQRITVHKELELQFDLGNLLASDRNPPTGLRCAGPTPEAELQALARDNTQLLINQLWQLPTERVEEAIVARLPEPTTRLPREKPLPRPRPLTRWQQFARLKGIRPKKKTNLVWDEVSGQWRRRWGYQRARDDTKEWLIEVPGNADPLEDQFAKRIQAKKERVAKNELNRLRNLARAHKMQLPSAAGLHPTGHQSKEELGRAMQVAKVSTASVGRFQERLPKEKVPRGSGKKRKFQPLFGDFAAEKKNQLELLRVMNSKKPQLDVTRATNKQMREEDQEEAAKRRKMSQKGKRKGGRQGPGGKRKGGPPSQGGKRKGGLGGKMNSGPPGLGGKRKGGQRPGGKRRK
inactive: [1] 0.168 | [2] -0.368 | [3] -0.187 | [4] 0.246 | [5] -0.006

RRP36 (UniProt Q96EU6)
inactive: [1] 0.119 | [2] -0.266 | [3] -0.228 | [4] 0.245 | [5] 0.019

SCG3 (UniProt Q8WXD2)
inactive: [1] 0.131 | [2] 0.034 | [3] 0.09 | [4] 0 | [5] 0.051

SEC23IP (UniProt Q9Y6Y8)
inactive: [1] -0.037 | [2] 0.001 | [3] 0.063 | [4] 0.031 | [5] -0.037

RSPRY1 (UniProt Q96DX4)
inactive: [1] -0.009 | [2] 0.024 | [3] 0.012 | [4] -0.026 | [5] 0.029

SASH1 (UniProt O94885)
inactive: [1] -0.044 | [2] 0.092 | [3] 0.037 | [4] -0.045 | [5] -0.161

RPS2 (UniProt P15880)
inactive: [1] 0.123 | [2] -0.222 | [3] -0.222 | [4] 0.113 | [5] 0

RNPEP (UniProt Q9H4A4)
inactive: [1] -0.043 | [2] 0.05 | [3] 0.047 | [4] -0.015 | [5] -0.021

RPTOR (UniProt Q8N122)
inactive: [1] -0.022 | [2] -0.015 | [3] 0.095 | [4] -0.02 | [5] 0.032

RPS18 (UniProt P62269)
inactive: [1] 0.088 | [2] -0.125 | [3] -0.04 | [4] 0.099 | [5] 0.004

RABGGTA (UniProt Q92696)
inactive: [1] -0.105 | [2] 0.084 | [3] 0.035 | [4] 0.014 | [5] -0.024

SCAF11 (UniProt Q99590)
inactive: [1] -0.104 | [2] -0.098 | [3] 0.021 | [4] 0.064 | [5] 0.016

SCD (UniProt O00767)
inactive: [1] 0.011 | [2] -0.019 | [3] 0.012 | [4] 0.054 | [5] 0.027

ROR2 (UniProt Q01974)
inactive: [1] -0.062 | [2] 0.004 | [3] 0.023 | [4] -0.048 | [5] -0.035

RNF220 (UniProt Q5VTB9)
inactive: [1] 0.004 | [2] 0.072 | [3] 0.14 | [4] -0.045 | [5] 0.038

RAB3GAP2 (UniProt Q9H2M9)
inactive: [1] -0.023 | [2] -0.07 | [3] 0.051 | [4] 0.04 | [5] 0.001

RIOK3 (UniProt O14730)
inactive: [1] -0.015 | [2] -0.008 | [3] -0.016 | [4] -0.008 | [5] 0.024

SHROOM2 (UniProt Q13796)
Sequence of UniProt Q13796 (Q13796 whole entry, looked up): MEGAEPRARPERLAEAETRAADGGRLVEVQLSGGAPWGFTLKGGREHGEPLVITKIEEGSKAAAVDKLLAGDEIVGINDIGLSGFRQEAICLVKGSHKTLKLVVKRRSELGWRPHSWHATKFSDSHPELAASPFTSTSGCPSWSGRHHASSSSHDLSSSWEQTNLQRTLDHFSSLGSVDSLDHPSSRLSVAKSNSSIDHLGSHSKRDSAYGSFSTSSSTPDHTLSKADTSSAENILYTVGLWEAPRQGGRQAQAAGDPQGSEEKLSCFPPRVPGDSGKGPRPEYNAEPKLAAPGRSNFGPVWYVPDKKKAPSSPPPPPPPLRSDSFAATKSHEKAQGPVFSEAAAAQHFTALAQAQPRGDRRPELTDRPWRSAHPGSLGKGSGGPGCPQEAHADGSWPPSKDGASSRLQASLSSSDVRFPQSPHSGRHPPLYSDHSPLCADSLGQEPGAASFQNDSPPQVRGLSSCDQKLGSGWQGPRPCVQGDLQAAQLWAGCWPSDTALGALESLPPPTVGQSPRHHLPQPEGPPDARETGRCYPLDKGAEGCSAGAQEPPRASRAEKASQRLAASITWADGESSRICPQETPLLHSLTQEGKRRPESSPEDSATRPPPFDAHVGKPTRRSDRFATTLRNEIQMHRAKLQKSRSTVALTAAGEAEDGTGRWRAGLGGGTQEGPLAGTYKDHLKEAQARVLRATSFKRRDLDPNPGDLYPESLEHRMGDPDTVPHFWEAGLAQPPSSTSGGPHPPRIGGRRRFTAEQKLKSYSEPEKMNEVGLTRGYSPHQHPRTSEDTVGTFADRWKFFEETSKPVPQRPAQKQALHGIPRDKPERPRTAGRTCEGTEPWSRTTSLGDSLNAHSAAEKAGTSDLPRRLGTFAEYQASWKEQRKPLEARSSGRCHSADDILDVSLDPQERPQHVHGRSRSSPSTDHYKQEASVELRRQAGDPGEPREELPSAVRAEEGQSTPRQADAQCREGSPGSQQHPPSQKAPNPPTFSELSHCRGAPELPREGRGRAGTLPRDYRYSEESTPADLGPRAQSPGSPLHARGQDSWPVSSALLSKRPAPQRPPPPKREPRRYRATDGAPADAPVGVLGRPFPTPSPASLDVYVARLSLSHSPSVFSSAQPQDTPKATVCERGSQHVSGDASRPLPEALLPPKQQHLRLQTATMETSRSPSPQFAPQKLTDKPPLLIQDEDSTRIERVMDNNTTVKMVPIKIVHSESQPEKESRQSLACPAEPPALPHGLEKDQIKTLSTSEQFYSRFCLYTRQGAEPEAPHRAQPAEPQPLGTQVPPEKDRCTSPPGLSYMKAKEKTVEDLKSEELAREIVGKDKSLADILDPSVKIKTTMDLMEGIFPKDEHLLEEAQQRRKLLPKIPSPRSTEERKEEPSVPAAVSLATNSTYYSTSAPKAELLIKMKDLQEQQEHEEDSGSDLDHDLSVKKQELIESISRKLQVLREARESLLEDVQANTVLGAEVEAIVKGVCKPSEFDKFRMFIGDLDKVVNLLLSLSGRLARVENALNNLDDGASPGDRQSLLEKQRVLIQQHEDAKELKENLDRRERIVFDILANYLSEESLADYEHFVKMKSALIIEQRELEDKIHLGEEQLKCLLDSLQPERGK
inactive: [1] 0.105 | [2] 0.102 | [3] 0.103 | [4] -0.008 | [5] -0.072

SDHAF2 (UniProt Q9NX18)
Sequence of UniProt Q9NX18 (Q9NX18 whole entry, looked up): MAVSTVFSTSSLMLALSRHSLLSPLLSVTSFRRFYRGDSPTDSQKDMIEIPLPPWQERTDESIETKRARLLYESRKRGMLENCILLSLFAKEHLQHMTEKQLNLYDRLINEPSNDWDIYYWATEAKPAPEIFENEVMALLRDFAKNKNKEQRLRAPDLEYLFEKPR
inactive: [1] -0.02 | [2] 0.078 | [3] -0.013 | [4] -0.097 | [5] -0.096

RB1CC1 (UniProt Q8TDY2)
Sequence of UniProt Q8TDY2 (Q8TDY2 whole entry, looked up): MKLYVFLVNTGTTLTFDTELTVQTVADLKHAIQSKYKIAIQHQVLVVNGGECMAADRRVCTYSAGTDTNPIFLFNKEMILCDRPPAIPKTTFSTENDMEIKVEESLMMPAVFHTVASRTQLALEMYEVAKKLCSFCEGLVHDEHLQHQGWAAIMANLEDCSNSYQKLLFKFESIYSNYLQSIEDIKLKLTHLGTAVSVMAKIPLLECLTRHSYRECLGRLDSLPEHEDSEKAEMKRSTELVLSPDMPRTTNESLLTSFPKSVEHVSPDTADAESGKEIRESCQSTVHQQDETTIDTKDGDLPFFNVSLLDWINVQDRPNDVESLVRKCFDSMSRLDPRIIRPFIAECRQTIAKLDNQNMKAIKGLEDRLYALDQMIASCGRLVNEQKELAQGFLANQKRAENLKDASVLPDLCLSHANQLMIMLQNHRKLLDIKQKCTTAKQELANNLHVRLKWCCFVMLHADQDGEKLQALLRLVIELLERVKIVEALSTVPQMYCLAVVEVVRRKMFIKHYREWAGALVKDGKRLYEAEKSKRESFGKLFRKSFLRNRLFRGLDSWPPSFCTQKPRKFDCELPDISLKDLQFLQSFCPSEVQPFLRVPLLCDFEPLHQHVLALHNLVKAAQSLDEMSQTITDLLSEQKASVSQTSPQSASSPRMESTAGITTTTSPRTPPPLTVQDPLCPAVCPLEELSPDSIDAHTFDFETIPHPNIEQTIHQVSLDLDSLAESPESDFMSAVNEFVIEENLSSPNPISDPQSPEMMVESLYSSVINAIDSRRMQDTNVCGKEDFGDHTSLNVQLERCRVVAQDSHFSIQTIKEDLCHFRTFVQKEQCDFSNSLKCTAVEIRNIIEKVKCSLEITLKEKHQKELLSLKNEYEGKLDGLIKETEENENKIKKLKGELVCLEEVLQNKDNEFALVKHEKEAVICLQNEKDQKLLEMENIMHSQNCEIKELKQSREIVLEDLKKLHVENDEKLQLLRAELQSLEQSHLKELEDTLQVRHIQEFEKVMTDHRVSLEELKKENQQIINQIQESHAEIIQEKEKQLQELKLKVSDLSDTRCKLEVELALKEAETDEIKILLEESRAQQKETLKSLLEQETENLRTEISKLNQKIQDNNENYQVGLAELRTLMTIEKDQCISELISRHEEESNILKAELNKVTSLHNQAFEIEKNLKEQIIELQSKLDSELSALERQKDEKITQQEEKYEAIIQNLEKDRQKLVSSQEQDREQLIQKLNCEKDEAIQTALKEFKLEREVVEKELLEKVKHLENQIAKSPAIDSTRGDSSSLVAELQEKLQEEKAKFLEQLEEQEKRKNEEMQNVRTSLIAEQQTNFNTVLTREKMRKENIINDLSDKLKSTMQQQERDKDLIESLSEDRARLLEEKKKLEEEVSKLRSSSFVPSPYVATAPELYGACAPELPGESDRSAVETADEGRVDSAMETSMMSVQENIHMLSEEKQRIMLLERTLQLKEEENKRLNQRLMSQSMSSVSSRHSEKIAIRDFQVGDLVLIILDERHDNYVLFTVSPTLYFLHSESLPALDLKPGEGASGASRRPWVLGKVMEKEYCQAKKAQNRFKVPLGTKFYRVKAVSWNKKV
inactive: [1] 0.198 | [2] 0.096 | [3] 0.032 | [4] 0.029 | [5] -0.063

RBBP6 (UniProt Q7Z6E9)
inactive: [1] 0.094 | [2] 0.119 | [3] -0.017 | [4] 0.066 | [5] -0.32

RBM4 (UniProt Q9BWF3)
inactive: [1] -0.029 | [2] -0.074 | [3] -0.011 | [4] 0.009 | [5] 0.073

SCPEP1 (UniProt Q9HB40)
inactive: [1] 0.006 | [2] -0.006 | [3] -0.001 | [4] 0.007 | [5] -0.007

RAD50 isoform 2 (UniProt Q92878)
inactive: [1] -0.006 | [2] 0.017 | [3] 0.061 | [4] 0 | [5] 0.014

RTF2 (UniProt Q9BY42)
inactive: [1] 0.054 | [2] -0.009 | [3] 0.068 | [4] -0.038 | [5] 0.045

SHCBP1 (UniProt Q8NEM2)
Sequence of UniProt Q8NEM2 (Q8NEM2 whole entry, looked up): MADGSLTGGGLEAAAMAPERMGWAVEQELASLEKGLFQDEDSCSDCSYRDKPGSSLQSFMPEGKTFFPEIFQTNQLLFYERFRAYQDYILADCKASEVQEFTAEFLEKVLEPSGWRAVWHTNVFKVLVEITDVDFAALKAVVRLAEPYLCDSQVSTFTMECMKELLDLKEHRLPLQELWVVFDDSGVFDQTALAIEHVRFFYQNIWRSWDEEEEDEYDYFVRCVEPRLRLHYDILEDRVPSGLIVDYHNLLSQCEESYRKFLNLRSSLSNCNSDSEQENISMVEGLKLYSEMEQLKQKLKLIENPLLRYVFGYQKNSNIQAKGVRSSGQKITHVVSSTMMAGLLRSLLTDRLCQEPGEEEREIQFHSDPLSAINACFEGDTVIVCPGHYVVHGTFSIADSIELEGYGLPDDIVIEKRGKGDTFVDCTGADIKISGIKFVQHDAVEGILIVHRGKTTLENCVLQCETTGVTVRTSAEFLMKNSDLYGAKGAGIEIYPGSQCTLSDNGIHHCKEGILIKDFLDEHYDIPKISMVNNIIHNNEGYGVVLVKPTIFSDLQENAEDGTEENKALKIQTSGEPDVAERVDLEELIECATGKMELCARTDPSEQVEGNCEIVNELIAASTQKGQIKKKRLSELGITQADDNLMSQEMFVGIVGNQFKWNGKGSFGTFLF
inactive: [1] 0.018 | [2] -0.176 | [3] 0.138 | [4] -0.089 | [5] -0.056

RIC8A isoform 3 (UniProt Q9NPQ8)
Sequence of UniProt Q9NPQ8 (Q9NPQ8 whole entry, looked up): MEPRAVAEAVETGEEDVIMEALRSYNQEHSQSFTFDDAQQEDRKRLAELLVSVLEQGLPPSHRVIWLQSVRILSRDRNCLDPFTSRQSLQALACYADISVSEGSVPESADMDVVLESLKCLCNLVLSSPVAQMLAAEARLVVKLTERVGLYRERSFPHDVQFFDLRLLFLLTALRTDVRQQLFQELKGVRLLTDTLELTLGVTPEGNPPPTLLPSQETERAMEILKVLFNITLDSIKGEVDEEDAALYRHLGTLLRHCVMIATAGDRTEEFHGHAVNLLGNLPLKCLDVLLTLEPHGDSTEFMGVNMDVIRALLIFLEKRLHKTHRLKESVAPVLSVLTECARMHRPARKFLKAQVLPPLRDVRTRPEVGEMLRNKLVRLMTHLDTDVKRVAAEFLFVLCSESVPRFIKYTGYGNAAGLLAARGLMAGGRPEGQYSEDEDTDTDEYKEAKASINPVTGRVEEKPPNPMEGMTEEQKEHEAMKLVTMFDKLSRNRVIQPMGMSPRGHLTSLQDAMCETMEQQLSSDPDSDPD
inactive: [1] -0.033 | [2] 0.02 | [3] 0.015 | [4] -0.041 | [5] -0.094

SEC31A (UniProt O94979)
inactive: [1] -0.067 | [2] 0.034 | [3] 0.09 | [4] -0.03 | [5] -0.006

RARS2 (UniProt Q5T160)
inactive: [1] 0.021 | [2] 0.046 | [3] 0.044 | [4] -0.026 | [5] -0.007

SEC24A (UniProt O95486)
inactive: [1] -0.022 | [2] 0.02 | [3] 0.014 | [4] -0.027 | [5] -0.021

SELENOH (UniProt Q8IZQ5)
Sequence of UniProt Q8IZQ5 (Q8IZQ5 whole entry, looked up): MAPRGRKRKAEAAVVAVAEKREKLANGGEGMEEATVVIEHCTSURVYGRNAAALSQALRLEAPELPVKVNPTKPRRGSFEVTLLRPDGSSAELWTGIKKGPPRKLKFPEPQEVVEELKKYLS
inactive: [1] 0.049 | [2] -0.107 | [3] -0.258 | [4] -0.028 | [5] 0.08

SAFB2 (UniProt Q14151)
inactive: [1] 0.051 | [2] -0.087 | [3] -0.103 | [4] 0.045 | [5] 0

RCOR3 isoform 3 (UniProt Q9P2K3)
active: [5] 1.27
inactive: [1] -0.139 | [2] 0.087 | [3] 0.111 | [4] -0.06

RBM22 (UniProt Q9NW64)
inactive: [1] 0.033 | [2] -0.022 | [3] -0.013 | [4] 0.027 | [5] 0.049

SCAMP2 (UniProt H3BUB6)
inactive: [1] 0.03 | [2] -0.017 | [3] 0.308 | [4] 0.15 | [5] 0.135

RPS9 (UniProt P46781)
inactive: [1] 0.073 | [2] -0.19 | [3] -0.24 | [4] 0.134 | [5] 0

RAB8B (UniProt Q92930)
inactive: [1] 0.004 | [2] -0.006 | [3] -0.222 | [4] 0.033 | [5] -0.062

RPP14 (UniProt O95059)
inactive: [1] 0.044 | [2] -0.023 | [3] -0.028 | [4] 0.002 | [5] -0.009

RBM48 isoform 2 (UniProt Q5RL73)
inactive: [1] 0.008 | [2] 0.058 | [4] -0.36 | [5] 0.113

SAP30 (UniProt O75446)
inactive: [2] -0.006 | [3] -0.002 | [5] -0.032

RUFY3 isoform 3 (UniProt Q7L099)
inactive: [2] -0.004 | [3] 0.061 | [4] 0.016 | [5] 0.029

SH3GL1 (UniProt Q99961)
inactive: [1] -0.073 | [2] 0 | [3] 0.118 | [4] 0.002 | [5] -0.049

RABGAP1L isoform 5 (UniProt Q5R372)
inactive: [1] 0.027 | [2] 0.027 | [4] 0.113 | [5] 0.066

ROMO1 (UniProt P60602)
inactive: [1] 0.045 | [2] -0.061 | [4] 0.172 | [5] 0.082

SH2D1B (UniProt O14796)
inactive: [2] 0.205 | [3] -0.047 | [4] 0.003 | [5] 0.033

RPS15 (UniProt P62841)
inactive: [1] 0.126 | [2] -0.113 | [3] -0.02 | [4] 0.122 | [5] 0.106

RPS25 (UniProt P62851)
inactive: [1] 0.046 | [2] -0.166 | [3] -0.139 | [4] 0.09 | [5] 0.002

SERINC1 (UniProt Q9NRX5)
inactive: [1] 0.021 | [3] 0.027 | [4] -0.08

RPL38 (UniProt P63173)
inactive: [1] 0.012 | [2] -0.03 | [3] -0.046 | [4] 0.053 | [5] 0.013

SEMG2 (UniProt Q02383)
inactive: [1] 0.038 | [2] 0.063 | [4] -0.047 | [5] -0.066

RICTOR isoform 3 (UniProt Q6R327)
inactive: [4] 0.043

RRAGB (UniProt Q5VZM2)
inactive: [1] 0.046 | [2] -0.028 | [3] -0.088 | [4] -0.01 | [5] 0.02
